Sampled rows, rich in hits. Any-hit rate of the full collection: about 3.5%.
Mtb bLac sens – beta-lactam sensitization of Mtb H37Rv; actives 0.27% (n = 330,000); M. tuberculosis H37Rv growth with meropenem, percent inhibition; AID 434955; inhibition, % at 25 µM; call rule not given here;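 also: growth measured after seven days incubation then overnight dye step; 0% = bacteria only wells and 100% = bacteria with antibiotic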
Mtb UGM inh – Mtb UDP-galactopyranose mutase inhibition; P9WIQ1; inhibition, % at 10 µM; actives 0.06% (n = 320,000); purified UGM, fluorescence polarization probe displacement; AID 504406; in the data active = inhibition above about 10%, passing the limit was not always enough; inconclusive = no clear call, values can overlap the other calls
FBA Mtb inh – Mtb fructose-bisphosphate aldolase inhibition | inhibition, % at 1 µM | actives 2.3% (n = 360,000) | purified M. tuberculosis FBA, fluorescence read-out; in the data active = inhibition above about 27%;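 also: 0% = vehicle and 100% = reference inhibitor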
GDH-TPI inh – counter-screen for M. tuberculosis FBA inhibitors: GDH-TPI coupled enzymes; GDH-TPI coupled enzyme counterscreen, NADH absorbance; inhibition, % at 4.8 µM; actives 1.2% (n = 360,000); in the data active = inhibition above about 30%;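 also: 0% = DMSO wells and 100% = wells lacking the enzyme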
Rv3671c inh – inhibits the M. tuberculosis serine protease Rv3671c; inhibition, % at 5.96 µM; actives 0.048% (n = 320,000); AID 2606; P9WHR9; in the data active = inhibition above about 38%;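 also: extracellular domain of Rv3671c used as enzyme; 0% = enzyme with DMSO and 100% = no enzyme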
Target sequence (P9WHR9 whole entry, looked up, the tested form may be a part): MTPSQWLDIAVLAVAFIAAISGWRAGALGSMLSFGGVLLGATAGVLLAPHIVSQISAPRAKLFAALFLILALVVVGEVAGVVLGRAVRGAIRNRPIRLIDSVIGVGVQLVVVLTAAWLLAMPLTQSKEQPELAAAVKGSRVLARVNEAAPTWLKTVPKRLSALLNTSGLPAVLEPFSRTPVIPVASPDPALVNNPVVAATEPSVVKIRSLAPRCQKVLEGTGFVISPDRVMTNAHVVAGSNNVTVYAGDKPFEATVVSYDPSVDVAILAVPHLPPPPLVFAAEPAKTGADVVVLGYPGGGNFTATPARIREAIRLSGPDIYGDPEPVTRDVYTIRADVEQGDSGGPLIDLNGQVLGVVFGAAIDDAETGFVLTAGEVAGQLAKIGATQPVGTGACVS
* hit, by the source's call; ? = inconclusive; . = no result shown; + = active, no number.

SMILES	Mtb bLac sens	Mtb UGM inh	FBA Mtb inh	GDH-TPI inh	Rv3671c inh
COc1ccc(Cc2c(-c3ccc(OC)c(OC)c3)nc3c(C)cc(Br)cn23)c(C)c1	.	.	-3	.	.
COc1ccc(C#Cc2c(-c3ccsc3)oc3ccc(N4CCOCC4)cc23)cc1	74	1	27	33*	-2
Cc1c(C=N)c(O)n(C)c(=O)c1C#N	-3	4	0	32*	-4
c1ccc(CCNc2cnccn2)cc1	-3	7	+	13	-3
O=C(c1ccco1)N1CCN(C(=O)c2cc(-c3ccccc3)nc3ccccc23)CC1	-3	0	-1	5	3
CC1CCN(C(=O)COc2cccc3c2CCN(C)C3=O)CC1	12	2	1	0	1
COc1ccc(N(C)S(=O)(=O)c2cccc(C(=O)OCC(=O)N3CC(C)CC(C)C3)c2)cc1 (configuration not stated)	-3	-1	0	-1	-2
COc1ccc(C(=O)N/N=C/c2ccc(OC(=O)c3ccccc3)cc2)cc1	58	2	-4	13	-2
CN(C)S(=O)(=O)c1ccc(C(=O)Nc2nnc(-c3cccs3)o2)cc1	89	-3	3	12	6
CCOC(=O)C(C#N)=CN1CCNc2ccccc21	.	.	2	31*	.
COc1cccc2sc(N(CCN(C)C)C(=O)/C=C/c3cccs3)nc12	-5	0	1	32*	5
CN1CCN(Cc2c(O)ccc3c(=O)c(Oc4ccccc4Cl)c(C(F)(F)F)oc23)CC1	-1	1	-2	13	-3
N#CC(C#N)=C1CCCc2sccc21	.	.	10	33*	.
COc1cc2c(c(OC)c1CC=C(C)C)C[C@H](c1ccc(O)cc1O)CO2	-2	-1	1	2	-13
O=C(NCCCN1CCOCC1)/C(=C/c1ccc(-c2cccc([N+](=O)[O-])c2)o1)NC(=O)c1ccccc1	.	.	-4	40*	.
CC(=NCc1ccccc1)c1ccc(O)cc1O	.	.	-1	34*	.
Cc1onc(-c2ccccc2Cl)c1C(=O)Nc1ccc(-c2cn3cccnc3n2)cc1	?	-2	+	31*	-13
O=C(COc1ccc2cc(-c3ccccc3)c(=O)oc2c1)NCC1CCC(C(=O)O)CC1 (configuration not stated)	2	-1	+	49*	0
O=C(/C=C/C=C/c1ccccc1)c1ccco1	-6	-1	-2	6	-4
O=C(/C=C/c1cc(Br)ccc1F)OCC(=O)N1CCCC1	.	-2	-2	-12	-13
Cc1ccccc1Oc1nc2c(C)cccn2c(=O)c1/C=C(\C#N)C(=O)NC1CCS(=O)(=O)C1 (configuration not stated)	-8	0	34*	10	3
COc1ccccc1-n1c(SCC(=O)OC(C)C)nc2cccnc21	-7	2	-1	9	6
CSc1ccc(/C=N/NC(=O)c2ccc3nc[nH]c3c2)cc1	.	.	2	48*	.
CC(=O)NC(Cc1ccccc1)C(=O)OCC(=O)c1ccccc1 (configuration not stated)	-3	13*	-1	8	-2
O=C(O)CCCN1C(=O)/C(=C/c2ccncc2)SC1=S	45	-1	-4	38*	1
SMILES	Mtb bLac sens	Mtb UGM inh	FBA Mtb inh	GDH-TPI inh	Rv3671c inh
Cc1ccc(/C=N/NC(=O)c2nnn(-c3nonc3N)c2CN(C)c2ccccc2)s1	1	-2	-1	34*	-7
O=C(N/N=C/c1cccnc1)c1cc2c(ccc3ccccc32)o1	5	1	7	32*	-7
COc1cccc(-c2c(-c3cc(OC)cc(OC)c3)n(C)c3ccc(-c4ccc(OC)nc4)cc23)c1	-5	3	1	3	1
CC(C)c1cc(C(C)C)n2nc(N)nc2n1	-1	-1	18	6	5
CCCCn1nc(C(=O)NCC(=O)Nc2c(C)cccc2C)c2ccccc2c1=O	0	2	4	-1	-15
CCOCCCn1c(=NC(=O)c2cccs2)c(C#N)cc2c(=O)n3ccccc3nc21	-10	16*	+	10	2
Cc1cc(=O)oc2cc(OC(=O)c3cncc(Br)c3)ccc12	56	0	+	-3	4
O=Cc1cccc(OC(=O)Nc2ccccc2)c1	-2	-1	-4	-11	7
S=c1[nH]ncn1/N=C/c1ccc(N2CCOCC2)cc1	3	1	1	28	3
COc1cc(/C=N/N=C2/NC(=O)C(c3ccccc3)S2)ccc1O (configuration not stated)	2	-2	-4	54*	1
CN(C)c1ccc(C=NNc2nc3c([nH]2)c(=O)n(C)c(=O)n3C)cc1	.	.	15	47*	.
CN1CC=C2C(C#N)=C(N)C(C#N)(C#N)[C@H](c3ccoc3)[C@H]2C1	0	3	61*	9	15
Cc1ccc(C(=O)N2CCN(c3cccc(Cl)c3)CC2)cc1C	-1	-2	3	31*	-4
COc1cccc(-n2c(SCC(=O)N3CCOCC3)nc3c([nH]c4ccccc43)c2=O)c1	-3	-1	0	33*	-5
COc1cc(NC(=O)CCCOc2ccc(Cl)cc2Cl)c(C(=O)O)cc1OC	-2	0	1	13	2
Cc1ccccc1C(=O)N=c1c(C#N)cc2c(=O)n3cccc(C)c3nc2n1Cc1ccco1	3	7	.	.	-9
CCN(CC(=O)Nc1c(F)cccc1F)C(=O)CCN1C(=O)C2CCCCC2C1=O (configuration not stated)	10	0	0	0	0
CCCc1c(O)c2ccccc2n(-c2ccccc2)c1=O	19	-2	45*	14	-4
Cc1cc(/C=C2\NC(=O)NC2=O)c(C)n1-c1cccnc1	1	3	0	45*	10
CC(C)c1ccc(-c2cc(C(=O)N3CCOCC3)c3cc(Br)ccc3n2)cc1	72	1	1	1	1
COc1ccc(N2CCN(C(=O)COC(=O)c3cccc(OC)c3O)CC2)cc1	2	-3	-2	9	5
Cc1ccc(-c2nn3c(C)nnc3s2)cc1N	-7	2	16	19	-5
Cc1cccc2c1-c1sc(C(=O)NCCCN3CCCC(C)C3)cc1CO2 (configuration not stated)	4	-2	+	22	-15
Nc1nnc(CC(=O)N/N=C/c2ccc([N+](=O)[O-])cc2)s1	-8	3	-4	26	0
COc1ccc(CCN(C)S(=O)(=O)c2cn(C)c(=O)n(C)c2=O)cc1OC	7	.	0	0	-2
SMILES	Mtb bLac sens	Mtb UGM inh	FBA Mtb inh	GDH-TPI inh	Rv3671c inh
COc1ccccc1-c1cc(C(F)(F)F)nc(N2CCN(c3ccccc3)CC2)n1	-8	2	28*	-1	-1
Cc1ccc(C(=O)NC2CCCc3c2cnn3-c2ccc(F)cc2F)cn1 (configuration not stated)	9	3	2	4	-2
CN(C)c1ccc(-c2nc3ccccc3c(=O)[nH]2)cc1	8	0	2	74*	-17
CC1(C)Nc2ccccc2C(=O)N1c1ccccc1	-7	3	115*	8	0
COc1ccc(OC)c(/C=C/C(=O)Nc2cccc(S(=O)(=O)NC3=NCCCCC3)c2)c1	4	0	20	0	-26
CN(C)c1ccc(/C=C2\C(=O)NC(=O)N(CCc3ccc(F)cc3)C2=O)cc1	0	-1	1	47*	-31

Source: PubChem BioAssay
